# Tests used:
# Type in all cases: functional
# Plasmodium falciparum [1] = assay: GSK_TCMDC: Inhibition of Plasmodium falciparum 3D7 in whole red blood cells, using parasite LDH activity as an index of growth. Test compounds present at 2uM
# Plasmodium falciparum [2] = assay: GSK_TCMDC: Inhibition of Plasmodium falciparum Dd2 in whole red blood cells, using parasite LDH activity as an index of growth. Test compounds present at 2uM
# HepG2 = assay: GSK_TCMDC: Percent inhibition of human HepG2 cell line. Test compounds present at 10uM.
Structure (SMILES),Inhibition (Plasmodium falciparum [1]),Inhibition (Plasmodium falciparum [2]),Inhibition (HepG2)
CCCCN(CCCC)CCNC(=O)c1cc(OC(F)(F)F)ccc1O,93%,90%,8%
Cl.NC(=O)c1ccccc1Nc1nc(Nc2cccc(N3CCN(CCO)CC3)c2)ncc1Cl,95%,98%,93%
Cc1cccc(CNc2nc(C)cc(N[C@@H](Cc3ccccc3)C(=O)NCCc3ccccc3)n2)c1.O=C(O)C(F)(F)F,99%,85%,24%
O=C(NCCNc1noc(-c2sccc2Br)n1)c1ccc(Cl)cc1,93%,1%,0%
CCCNC(=O)c1ccnc(-c2ccc(CNC3Cc4ccccc4C3)cc2)c1.O=C(O)C(F)(F)F,92%,21%,24%
CCCN(CCC)CC(O)COc1ccccc1C(=O)Nc1ccccc1 (stereo not drawn),92%,95%,6%
O=C(Nc1ccc(-c2nc3ccccc3[nH]2)cc1)C1CCN(Cc2ccc(F)cc2)CC1,100%,91%,13%
Cc1cc2c3c(N)nc(N)nc3ccc2n1C(C)C,93%,0%,70%
CN(C)c1ccc(C2c3[nH]cnc3CCN2C(=O)Nc2cccc([N+](=O)[O-])c2)cc1 (stereo not drawn),98%,15%,0%
Cc1cc(NCCC(=O)Nc2ccccc2)nc(NCCc2cccnc2)n1.O=C(O)C(F)(F)F,84%,4%,0%
O=C(Nc1ccc(CCNCc2ccccc2)cc1)Nc1ccc(OC(F)(F)F)cc1.O=C(O)C(F)(F)F,100%,22%,0%
O=C(COc1ccccc1)N(Cc1ccc(-c2ccc(CNC3Cc4ccccc4C3)cc2)cc1)C1CCNCC1.O=C(O)C(F)(F)F,100%,8%,26%
CS(=O)(=O)c1ccc(CNCc2ccc(-c3cccc(-c4nc5ccccc5[nH]4)c3)cc2)cc1.O=C(O)C(F)(F)F,100%,88%,17%
COc1ccc2nc3cc(Cl)ccc3c(NCCNCC(O)CO)c2n1.Cl (stereo not drawn),100%,100%,12%
COc1cccc(CNC(=O)c2ccnc(-c3ccc(CNCCOc4ccccc4)cc3)c2)c1.O=C(O)C(F)(F)F,83%,10%,23%
Cc1cc(Nc2nc(NCc3cccnc3)nc3ccccc23)n[nH]1,100%,33%,11%

Structure (SMILES),Inhibition (Plasmodium falciparum [1]),Inhibition (Plasmodium falciparum [2]),Inhibition (HepG2)
Cc1ccc(Cn2cnc(N3CC(C)NC(C)C3)cc2=O)cc1NC(=O)Nc1ccc(-c2ccccc2)cc1.O=C(O)C(F)(F)F (stereo not drawn),96%,15%,18%
CN1CCCN(c2ccnc3cc4c(cc23)N(C(=O)c2ccc(Cl)cc2Cl)CC4)CC1.Cl,100%,51%,6%
Cc1c(N)ccc2[nH]c(-c3ccc(N)cc3)nc12,97%,40%,0%
Cc1cc(=O)c(-c2ccc(OCCSc3ccc(C(F)(F)F)cn3)cc2)c(C)[nH]1,97%,96%,2%
O=c1cc(NCCCNCc2cccc(SC(F)(F)F)c2)[nH]c2ccccc12,100%,94%,0%
CC1CCCN(c2ccc(NC(=O)c3cccs3)cc2[N+](=O)[O-])C1 (stereo not drawn),96%,96%,14%
CC(=O)NC1=NC(C)(C)N(OCc2ccc(Cl)c(Cl)c2)C(NC(C)=O)=N1,94%,97%,68%
CC(C)CNCc1cccc(-c2cccc(CN(CCCN3CCN(C)CC3)C(=O)CCC3CCCC3)c2)c1.O=C(O)C(F)(F)F,100%,96%,45%
CCCc1ccc(C(=O)N2C(c3nccs3)C(C(N)=O)CC2(CC(C)C)C(=O)O)cc1 (stereo not drawn),94%,80%,16%
N#Cc1cccc(NC(=O)Nc2cccc(-c3cccc(-c4nc5cc(C(F)(F)F)ccc5[nH]4)c3)c2)c1,100%,99%,74%
O=C(/C=C/c1ccc(Cl)c(Cl)c1)N1CCC(CNCc2cccc3cc[nH]c23)CC1,85%,14%,1%
CS(=O)(=O)c1ccc2c(c1)CCN(CCC1CCC(NC(=O)c3cc4cccc(Br)c4[nH]3)CC1)CC2 (stereo not drawn),92%,7%,27%
COC(=O)Nc1cc(C(F)(F)F)ccc1N1CCC(CNS(=O)(=O)c2ccc(OC)cc2)CC1,99%,95%,13%
CCCCN1CCN(c2cc(NS(=O)(=O)c3cccc(C(=O)Nc4ccc(C(F)(F)F)cc4)c3)ccc2OC)CC1.O=C(O)C(F)(F)F,99%,7%,6%
CCC[C@@H]([C@@H](CC1CCC(C)CC1)C(=O)N[C@@H](CCCCNC(=O)c1ccccn1)C(=O)Nc1nccs1)N(O)C=O (stereo partly drawn),100%,79%,25%

# — ChEMBL document CHEMBL1157539, “Thousands of chemical starting points for antimalarial lead identification” (Nature, 2010)
